# Source: PubChem BioAssay
# System: Human papillomavirus type 1a E7 protein (residues 1-88)
# Assay: HPV1a E7 small-molecule binders, primary screen, biochemical, small-molecule microarray, residues 1-88, 635 nm (AID 1129)
# Settings: small-molecule microarray binding, fluorescence 635 nm; higher = more signal
row,Structure (SMILES),composite z-score
1,C=CC[C@H](OC(=O)Nc1ccc(SC)cc1)c1ccc(O)c2ccccc12,1.23
2,O=C1O[C@@H](c2ccccc2)[C@@H](c2ccccc2)N2[C@@H](c3ccc(OCCO)cc3)[C@]3(C(=O)Nc4ccc(C#CC5=CCCCC5)cc43)[C@@H](C(=O)NC[C@H](O)c3ccccc3)[C@H]12,1.21
3,O=C1O[C@H](c2ccccc2)[C@H](c2ccccc2)N2[C@H]1[C@@H](C(=O)O)[C@]1(C(=O)Nc3ccc(C#CCCO)cc31)[C@H]2c1ccccc1OCCO,0.0764
4,CC(C)c1ccc(NN2C(C(O)c3ccc(C#N)cc3)C=CC3C(=O)N(c4ccccc4)C(=O)C32)cc1 (stereo not given),1.21
5,C[N+](C)(C)CCCC[C@@H]1NC(=O)[C@@H]2C[C@H](C(=O)NCCCCCCN)[C@H](c3cccc(OCCO)c3)N2C1=O,1.16
6,CC(C)[Si]1(C(C)C)OCc2cc(C3CC3)nc(-c3ccc(Oc4ccccc4)cc3)c21,-1.1
7,COCCOC(=O)N1C(=O)[C@@]2(c3cc(C#CC4(O)CCCCCC4)ccc31)[C@H](c1ccc(O)cc1)N1[C@H](c3ccccc3)[C@H](c3ccccc3)OC(=O)[C@H]1[C@@H]2C(=O)N1CCN(c2ncccn2)CC1,1.17
8,COC(=O)c1c(CC[C@@H](CO)NC(=O)N[C@@H](C)Cn2cc(-c3ccccn3)nn2)oc(C(C)=O)c1C(=O)OC,-0.0012
9,CCOC(=O)[C@@H]1CCCCN1C(=O)C(=O)OC,0.504
10,CN(C)c1ccc(C(O)C2C=CC3C(=O)NC(=O)C3N2Nc2ccccn2)cc1 (stereo not given),0.683
11,CC#CCO[Si](C#Cc1ccccc1)(C(C)C)C(C)C,-1.42
12,CC(=O)N1CC2(CC2)CC1c1ccccc1 (stereo not given),0.678
13,COCCOC(=O)N1C(=O)[C@@]2(c3cc(C#CCC(C(=O)OC)C(=O)OC)ccc31)[C@H](c1ccc(OCCO)cc1)N1[C@H](c3ccccc3)[C@H](c3ccccc3)OC(=O)[C@H]1[C@@H]2C(=O)N1CCc2cc(OC)c(OC)cc2C1,1.22
14,C=CCC(OC(C)=O)[C@@H]1[C@@H](N(Cc2cccc3ccccc23)C(=O)Cc2ccc(F)cc2)c2cc(OCCCO)ccc2N1C(=O)c1ccc2ccccc2c1 (stereo not given in full),-0.247
15,CN1C2C=C(CCCO)C(C3C(=O)N(C(N)=O)C(=O)C32)C1C1CC1 (stereo not given),0.186
16,CCCN1C(=O)[C@]2(Cc3ccccc31)N=C(c1ccc(OCCCO)cc1)O[C@@H]2c1ccccc1,1.22
17,NCCCCCNC(=O)[C@@H]1C[C@@H]2C(=O)N[C@@H](CCCCN)C(=O)N2[C@@H]1c1ccc(O)cc1,1.23
18,Cc1ccc(C(C)CC(O)C2C=CC3C(=O)N(c4ccccc4)C(=O)C3N2Nc2ccccc2)o1 (stereo not given),1.28
19,CCCNC(=O)[C@@H]1c2ccccc2C(=O)N(Cc2ccc(OC(F)(F)F)cc2)[C@H]1c1ccc(CO)cc1,0.907
20,CC(C)C(CO)N1C(=O)[C@@H]2[C@H]3C(=O)OCC=C[C@H]3OC23C=CCN(c2ccc(Cl)cc2)C(=O)[C@@H]13 (stereo not given in full),-1.22
21,CC(C)c1ccc(NN2C(C(O)c3ccc(F)cc3)C=CC3C(=O)N(c4ccccc4)C(=O)C32)cc1 (stereo not given),1.24
22,OCCCC1=CC(c2ccc(CN3CCCC3)cc2)N(Cc2cc3c(cc2Br)OCO3)CC1 (stereo not given),0.049
23,COc1cc2c(cc1O)C(c1cccs1)N(Cc1cc3c(cc1Br)OCO3)CC2 (stereo not given),1.28
24,CCCNC(=O)[C@@]1(Sc2ccc(C)cc2)CC(=O)N(C2Cc3ccccc3C2)[C@@H]1c1ccc(CO)cc1I,0.255
25,CC(C)=C1C(=O)C(c2ccccc2)=C2CN3C(=O)N(CCc4ccccc4)C(=O)[C@]3(Cc3ccc(C(F)(F)F)cc3)[C@H]21,0.566
26,COc1cccc(C)c1NC(=O)O[C@H]1[C@H](OC(=O)Nc2ccccc2-c2ccccc2)[C@H](OC(=O)Nc2ccccc2-c2ccccc2)[C@@H](OC)O[C@@H]1CO,1.22
27,COCCCNC(=O)[C@@]1(CCC(=O)OC(C)(C)C)N=C(c2ccc(OCCCO)cc2)O[C@H]1c1ccccc1N=[N+]=[N-],1.26
28,COc1cc2c(cc1O)C(c1ccc(CN3CCCC3)cc1)N(Cc1cc3c(cc1Br)OCO3)CC2 (stereo not given),-0.367
29,CCCC[C@@H](O)C1=C(COC)C[C@H]2C(=O)N(C)C(=O)[C@H]2[C@H]1CO,-0.165
30,COC(=O)C(CC#Cc1ccc2c(c1)[C@]1(C(=O)N2)[C@H](c2ccc(O)cc2)N2[C@H](c3ccccc3)[C@H](c3ccccc3)OC(=O)[C@H]2[C@@H]1C(=O)NC[C@H](O)c1ccccc1)C(=O)OC,0.779
